Test results taken from PubChem BioAssay AID1347420 (Sanford-Burnham Center for Chemical Genomics, 2020).
In all, about 1,300 compounds went through this assay and about 980 (75%) were called active. Not shown: some 4% with an inconclusive outcome. This is one part of the list. A number with no mark means an inactive call.

Molecular target: Sulfhydryl oxidase 1 (Homo sapiens) (UniProt O00391)
Assay: QSOX1 enzyme inhibitors, primary screen, biochemical, HyperBlu H2O2 luminescence, HTS (AID 1347420); also: values above 100% were filed as inconclusive
Settings: recombinant QSOX1, HyperBlu H2O2 luminescence, at 12.5 µM, hits give high values; active = any value above zero unless noted

Sulfhydryl oxidase 1 (Homo sapiens), sequence (O00391 whole entry, looked up): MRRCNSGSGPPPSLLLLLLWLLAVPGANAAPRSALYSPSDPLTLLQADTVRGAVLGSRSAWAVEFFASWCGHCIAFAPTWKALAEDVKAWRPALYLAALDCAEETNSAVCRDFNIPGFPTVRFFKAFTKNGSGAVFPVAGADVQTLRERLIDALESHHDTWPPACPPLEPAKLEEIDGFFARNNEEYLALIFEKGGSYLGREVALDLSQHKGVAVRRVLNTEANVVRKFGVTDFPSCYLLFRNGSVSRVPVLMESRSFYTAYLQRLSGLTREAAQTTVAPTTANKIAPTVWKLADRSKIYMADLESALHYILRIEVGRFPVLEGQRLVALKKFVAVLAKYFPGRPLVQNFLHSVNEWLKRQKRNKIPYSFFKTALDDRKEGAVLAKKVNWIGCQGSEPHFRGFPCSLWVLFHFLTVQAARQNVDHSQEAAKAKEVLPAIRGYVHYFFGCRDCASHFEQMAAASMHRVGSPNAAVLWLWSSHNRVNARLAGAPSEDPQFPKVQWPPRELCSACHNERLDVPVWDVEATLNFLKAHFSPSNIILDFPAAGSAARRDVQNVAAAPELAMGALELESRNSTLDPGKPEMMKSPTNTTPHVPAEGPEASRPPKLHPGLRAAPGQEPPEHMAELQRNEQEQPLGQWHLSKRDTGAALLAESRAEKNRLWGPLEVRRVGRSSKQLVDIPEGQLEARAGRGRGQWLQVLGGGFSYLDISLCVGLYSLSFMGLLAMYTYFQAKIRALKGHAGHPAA

Structure (SMILES)	inhibition
CN1CCc2cccc(Cl)c2CC1	1.7% (active)
Clc1cnc(Oc2ccc(Oc3ncc(Cl)cc3Cl)cc2)c(Cl)c1	10.6% [setting not given] (active)
CCCN(CCC)CCc1c[nH]c2ccc(C(N)=O)cc12	-6.2% [setting not given]
O=c1[nH]c2ccccc2n1C1CCN(CCCC(c2ccc(F)cc2)c2ccc(F)cc2)CC1	-0.3% [setting not given]
OCc1cnc[nH]1	3.5% (active)
CCCN(CCC)C1Cc2cc(OC)c(OC)cc2C1	3.2% (active)
CCCN(CCC)[C@@H]1CCc2cccc(O)c2C1	2.9% (active)
c1ccc(C2(c3ccccc3)CC2C2=NCCN2)cc1 (stereo unspecified)	6.4% (active)
Cc1cccc(C)c1NC1=NCCCS1	12.9% [setting not given] (active)
CC1(C(=O)O)C2CCC(O2)C1(C)C(=O)O (stereo unspecified)	-0.6%
CCCC(C)(COC(N)=O)COC(=O)NC(C)C (stereo unspecified)	-3.5% [setting not given]
CCCN(CCC)[C@H]1CCc2c(F)ccc(O)c2C1	17.9% (active)
CCCN1CCC[C@@H]2Cc3[nH]ncc3C[C@H]21	5.1% (active)
CC12CCC3C(CCC4=C(O)C(=O)CCC43C)C1CCC2=O (stereo unspecified)	1.5% [setting not given] (active)
Oc1ccc2c3c1O[C@H]1c4[nH]c5c(c4C[C@@]4(O)[C@@H](C2)N(CC2CC2)CC[C@]314)C[C@@]1(O)[C@H]2Cc3ccc(O)c4c3[C@@]1(CCN2CC1CC1)[C@H]5O4	25.2% (active)
COc1ccccc1N1CCNCC1	-0.1% [setting not given]
Cc1cccc(C)c1NC(=O)CN1CCCC1=O	13.4% [setting not given] (active)
O=C1NCN(c2ccccc2)C12CCN(CC1COc3ccccc3O1)CC2 (stereo unspecified)	5.7% (active)
NCCc1c[nH]c2ccc(C(N)=O)cc12	26.8% (active)
NC(=O)COc1c(F)cc(SCCNS(=O)(=O)c2ccccc2)cc1F	-12.8%
CN1CC[C@@]2(C)c3cc(O)ccc3N(C)C12 (stereo partly specified)	52.2% (active)

Structure (SMILES)	inhibition
NCCc1ccc(O)cc1	14.4% [setting not given] (active)
CN1C(=O)CCS(=O)(=O)C1c1ccc(Cl)cc1 (stereo unspecified)	18.9% (active)
CC(C)=CCOc1c2occc2cc2ccc(=O)oc12	31.6% [setting not given] (active)
NC(Cc1cc(O)c(O)cc1O)C(=O)O (stereo unspecified)	30.1% (active)
CC1=NN=C(c2ccc(N)cc2)c2cc3c(cc2C1)OCO3	11% (active)
COc1ccc2c(c1)[C@@]13CCCC[C@H]1[C@@H](C2)NCC3	-2.6% [setting not given]
CCCN1CCO[C@@H]2c3cc(O)ccc3OC[C@H]21	27.5% (active)
CC(N)Cc1c[nH]c2ccc(OCc3cccs3)cc12 (stereo unspecified)	-4.1% [setting not given]
COC(=O)C1=CCCN(C)C1	0.6% [setting not given] (active)
Cc1ncsc1CCCl	12.9% (active)
CCN(CCCl)Cc1ccccc1Br	18% (active)
CCN1C[C@@]2(COC)C3[C@@H](OC)C4[C@@H]1C3([C@@H]1C[C@@]3(O)[C@H](OC(=O)c5ccccc5)[C@@H]1[C@]4(OC(C)=O)[C@@H](O)[C@@H]3OC)[C@H](OC)C[C@H]2O	4.1% (active)
NC1CCc2cc(O)c(O)cc2C1 (stereo unspecified)	60.4% (active)
Nc1ccncc1	22.3% [setting not given] (active)
CC(=O)c1c(O)c(C)c(O)c(Cc2c(O)c3c(c(C(=O)/C=C/c4ccccc4)c2O)OC(C)(C)C=C3)c1O	59.1% (active)
CC(N)[C@H](O)c1ccc(O)c(O)c1 (stereo partly specified)	57.3% [setting not given] (active)
CCCn1c(C)c(C(=O)c2ccc3ccccc3c2)c2ccccc21	-8.8% [setting not given]
CCCN1CC[C@@H]2c3cc(O)ccc3CC[C@@H]21	18.3% (active)
O=P1(N(CCCl)CCCl)NCCCO1 (stereo unspecified)	-3.8%
CC[C@@H](C(N)=O)N1CCCC1=O	12.2% [setting not given] (active)
COC(=O)N1CCN(C(=O)Cc2ccc(Cl)c(Cl)c2)C(CN2CCCC2)C1 (stereo unspecified)	13.5% (active)

Structure (SMILES)	inhibition
CN1C2CCC1CC(OC(c1ccccc1)c1ccccc1N)C2 (stereo unspecified)	14.6% (active)
O=[N+]([O-])/C=C/c1ccc2c(c1)OCO2	19.2% (active)
COc1ccc(CNC(=O)/C=C/c2ccc3[nH]cc(CCN(C)C)c3c2)cc1	4.8% [setting not given] (active)
CCCCCCCCCCCCCC(=O)O[C@@H]1[C@@H](C)[C@@]2(O)[C@@H](C=C(CO)C[C@@]3(O)C(=O)C(C)=C[C@@H]23)C2C(C)(C)[C@@]21OC(C)=O (stereo partly specified)	-11.5%
Cc1c(C(=O)c2cccc3ccccc23)c2cccc3c2n1[C@H](CN1CCOCC1)CO3	-2.1% [setting not given]
CCCCc1ccc(C(=O)O)nc1	5.9% (active)
c1ccc2c(N3CCNCC3)cccc2c1	3% (active)
CC[C@@]1(O)C(=O)OCc2c1cc1n(c2=O)Cc2cc3ccccc3nc2-1	17.6% [setting not given] (active)
CC(O)(CS(=O)(=O)c1ccc(F)cc1)C(=O)Nc1ccc(C#N)c(C(F)(F)F)c1 (stereo unspecified)	13.7% [setting not given] (active)
OC1CCCCC1N1CCC(c2ccccc2)CC1 (stereo unspecified)	6.2% [setting not given] (active)
NC(=O)c1cc(N2CC2)c([N+](=O)[O-])cc1[N+](=O)[O-]	15.2% (active)
O=C1CC[C@@]2(O)C3Cc4ccc(O)c5c4C2(CCN3CC2CC2)[C@H]1O5 (stereo partly specified)	16.8% [setting not given] (active)
C[C@]12Cc3cn4c(nc3C=C1CCC1C2CC[C@@]2(C)[C@H]1CC[C@@]2(O)C#N)nc1ccccc14 (stereo partly specified)	-42.5%
COc1ccc2[nH]cc(CCN)c2c1	-0.1% [setting not given]
O=c1[nH]oc2c1CCNC2	8.4% (active)
CCCN(CCC)[C@@H]1CCc2ccc(O)cc2C1	10.7% (active)
Nc1ccc(CCN2CCN(c3cccc(C(F)(F)F)c3)CC2)cc1	27.1% (active)
NC(CCCCCP(=O)(O)O)C(=O)O (stereo unspecified)	-4.7%
CC(N)Cc1c[nH]c2ccc(O)cc12 (stereo unspecified)	79% [setting not given] (active)
